Screening data deposited in PubChem BioAssay by several laboratories.
Only some compounds are listed: those with a hit (about 1.1% of all), similar ones and a draw of the others.
BJeLR viability – BJeLR cell viability loss; AID 1554; BJeLR (HRASV12) viability, CellTiter-Glo ATP luminescence, 48 h; hit rate 0.17% among 300,000; inhibition, % (no concentration beside the values); in the data active = inhibition above about 50%
CCHF vOTU inh – blocks the CCHF virus ovarian tumor domain protease | hit rate 0.55% among 370,000 | inhibition, % at 11.5 µM | CCHFV vOTU protease, Pep-AMC fluorescence; in the data active = inhibition above about 30%; also: 0% = vehicle wells with enzyme and 100% = no enzyme wells
Mtb BioA inh – BioA (M. tuberculosis) enzyme inhibition | purified M. tuberculosis BioA enzyme, plate reader | inhibition, % at 9.99 µM | hit rate 0.096% among 360,000 | AID 602481; in the data active = inhibition above about 40%
Mtb betalactam – beta-lactam sensitization of Mtb H37Rv | hit rate 0.27% among 330,000 | M. tuberculosis H37Rv growth with meropenem, percent inhibition | inhibition, % at 25 µM; call rule not given here;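 also: growth measured after seven days incubation then overnight dye step; 0% = bacteria only wells and 100% = bacteria with antibiotic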
RecA splice inh – blocks M. tuberculosis RecA intein splicing; P9WHJ3; cell-free RecA intein splicing, fluorescence; inhibition, % (test concentration not listed); hit rate 0.75% among 290,000; in the data active = inhibition above about 30%;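 also: 0% = vehicle wells and 100% = reference inhibitor control wells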
Target sequence (P9WHJ3 whole entry, looked up, canonical isoform): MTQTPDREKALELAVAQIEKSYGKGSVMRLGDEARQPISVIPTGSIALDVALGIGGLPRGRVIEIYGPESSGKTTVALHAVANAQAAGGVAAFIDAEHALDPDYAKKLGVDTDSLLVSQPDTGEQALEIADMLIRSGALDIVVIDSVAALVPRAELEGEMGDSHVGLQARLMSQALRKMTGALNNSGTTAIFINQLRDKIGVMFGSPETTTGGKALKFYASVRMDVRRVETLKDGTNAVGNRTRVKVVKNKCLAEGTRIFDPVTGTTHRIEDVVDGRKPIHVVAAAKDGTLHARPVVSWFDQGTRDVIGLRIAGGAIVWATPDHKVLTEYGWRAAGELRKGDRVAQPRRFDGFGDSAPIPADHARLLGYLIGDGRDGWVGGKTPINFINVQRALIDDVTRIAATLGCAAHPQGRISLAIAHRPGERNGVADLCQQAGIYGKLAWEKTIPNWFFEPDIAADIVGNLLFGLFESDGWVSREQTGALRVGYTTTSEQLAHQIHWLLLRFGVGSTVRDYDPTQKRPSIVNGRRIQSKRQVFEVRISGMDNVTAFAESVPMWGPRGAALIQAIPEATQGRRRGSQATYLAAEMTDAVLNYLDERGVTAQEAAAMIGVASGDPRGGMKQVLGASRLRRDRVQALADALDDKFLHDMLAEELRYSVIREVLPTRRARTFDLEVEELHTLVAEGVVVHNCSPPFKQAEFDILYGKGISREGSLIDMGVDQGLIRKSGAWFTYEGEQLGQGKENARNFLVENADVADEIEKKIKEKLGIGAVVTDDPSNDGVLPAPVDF
Yp Topo-I inh – blocks Yersinia pestis topoisomerase I activity; Y. pestis Topo-I cleavage product accumulation, plate reader; activity, % at 10 µM; hit rate 0.064% among 360,000; in the data active = activity above about 50%, passing the limit was not always enough
Active calls of the source: *; ? = inconclusive; . = no result given.

SMILES	BJeLR viability	CCHF vOTU inh	Mtb BioA inh	Mtb betalactam	RecA splice inh	Yp Topo-I inh
c1ccc(Sc2ncnc3ccccc23)cc1	-6	3	-1	1	40*	1
CC(C)N1CC2=C(OC(N)=C(C#N)C2c2cccnc2)/C(=C/c2cccnc2)C1 (stereo unspecified)	-5	-9	43*	?	-3	5
O=C(/C=C/c1cccs1)Nc1ccc(Br)cn1	53*	-1	.	0	2	11
Cc1cc(N)c2cc(NC(=O)/C=C/c3ccccc3Cl)ccc2n1	107*	.	0	98	-3	-11
C[C@]12CCCC(=O)N1CCc1c2[nH]c2ccccc12	.	.	0	.	.	.
Cc1nn(CCC(N)=O)c2nc(-c3cccs3)cc(C(F)(F)F)c12	-5	-129	.	5	5	8
COc1ccc(C(C(=O)NC2CCCCC2)N(C(=O)CCl)c2ccc(OC)cc2)cc1 (stereo unspecified)	118*	.	-1	30	8	-2
CCCOC(=O)c1ccc(OC(=O)c2ccco2)cc1	6	1	1	99	37*	19
COc1ccccc1CN1C[C@H](C)[C@H](OC)CN(C)C(=O)c2cc(NC(C)=O)ccc2OC[C@H]1C	.	.	0	.	.	.
Cc1cc(C(=O)COC(=O)Cc2n[nH]c(=O)c3ccccc23)c(C)n1-c1cccc(C(F)(F)F)c1	-1	28	1	75	6	67*
COc1ccccc1C(=O)N1C[C@H]2[C@@H](c3ccccc31)[C@H](CO)N2C(=O)C1CCCC1	.	.	-5	.	.	.
COc1ccccc1-[n+]1c(C)cc(/C=C2\Sc3ccccc3N2C)cc1C	73*	8	29	100	-14	3
CCOc1ccc(C(=O)c2cc([N+](=O)[O-])ccc2N2CCOCC2)cc1	53*	0	.	8	2	5
CC(C)c1[nH]nc2c1C(Cc1ccccc1)C(C#N)=C(N)O2 (stereo unspecified)	-3	-12	2	5	53*	0
COc1ccc(S(=O)(=O)N(C)C[C@H]2OCCCC[C@H](C)Oc3ccc(NS(C)(=O)=O)cc3C(=O)N([C@@H](C)CO)C[C@@H]2C)cc1	.	.	-2	.	.	.
O=C(COC(=O)c1cccc2c1C(=O)c1ccccc1C2=O)NC1CCCCC1	-6	7	.	36	2	19
Cc1[nH]nc2c1C(C(C)c1ccccc1)C(C#N)=C(N)O2 (stereo unspecified)	-5	5	.	-1	-1	-12
CCOC(=O)c1nn(-c2ccc(C)cc2)c(=O)c2c(N)scc12	6	21	-1	-1	35*	-9
C[C@@H]1CN([C@@H](C)CO)C(=O)Cc2cc(NC(=O)Nc3ccc4c(c3)OCO4)ccc2O[C@H]1CN(C)S(=O)(=O)c1cccs1	.	.	0	.	.	.
CCN1CCN(C2=C(NS(=O)(=O)c3ccc(C)cc3)C(=O)c3ccccc3C2=O)CC1	-8	44*	0	1	3	-14
C[C@H]1CN([C@@H](C)CO)C(=O)c2cc(C3=CCCCC3)cnc2O[C@@H]1CN(C)Cc1cccnc1	.	.	5	.	.	.
Cc1cc(F)ccc1-c1cc(C(=O)NCc2cc(C(F)(F)F)cc(C(F)(F)F)c2)[nH]n1	.	0	-1	.	.	-3
CCCCCCCCN1[C@@H](CC(=O)OCC)c2cc(C(F)(F)F)ccc2S1(=O)=O	8	18	2	6	6	70*
C[C@@H]1CN([C@@H](C)CO)C(=O)c2cc(NC(=O)Nc3ccc(F)cc3)ccc2O[C@@H](C)CCCCO[C@@H]1CN(C)Cc1ccc2c(c1)OCO2	.	.	-3	.	.	.
CCCCCCOC(=O)c1ccccc1NC(=O)/C=C/C(=O)O	-1	15	1	2	67*	5
SMILES	BJeLR viability	CCHF vOTU inh	Mtb BioA inh	Mtb betalactam	RecA splice inh	Yp Topo-I inh
Cc1ccc(N2C(=O)c3ccccc3C2O)nc1 (stereo unspecified)	70*	.	.	-7	-3	.
C[C@H]1CN([C@@H](C)CO)C(=O)c2cc(C#CC3CC3)cnc2O[C@@H]1CN(C)Cc1ccccn1	.	.	-1	.	.	.
Oc1ccccc1-c1cc(C(F)(F)C(F)F)nc(-c2ccccc2)n1	-3	-19	1	5	2	9
O=S(=O)(c1ccc(SCc2ccc(Cl)cc2)nc1)N1CCCC1	.	20	-1	4	.	53*
CCN(C(=S)NCCOC)c1cccc2ccccc12	-7	-14	.	10	1	6
Cc1nc2cc(-c3ccccc3)sc2c(=O)n1N	79*	-8	.	7	2	13
Cc1onc(-c2ccccc2)c1-c1nc2cc(Cl)ccc2c(=O)o1	-2	-7	0	-5	36*	-1
CC(C)CC(=O)/C(=C\c1ccc(Cl)cc1Cl)n1cncn1	16	.	2	.	44*	-2
C[C@@H]1CCCCO[C@H](CN(C)C(=O)Nc2ccc(C(F)(F)F)cc2)[C@H](C)CN([C@@H](C)CO)C(=O)c2cc(NC(=O)C3CCCCC3)ccc2O1	.	.	-2	.	.	.
CCOC(=O)C1=C(CC)Nc2ccccc2N=C1NC(=O)c1cc(S(=O)(=O)N(C)C)ccc1Cl	5	-3	0	-2	-4	0
O=C(CCl)N(CCCNC(=O)C(F)(F)F)c1ccc([N+](=O)[O-])cc1	116*	-8	-1	96	.	4
Cc1ccc(S(=O)(=O)N(C)C[C@H]2Oc3c(NC(=O)c4cc(C)nn4C)cccc3C(=O)N([C@@H](C)CO)C[C@@H]2C)cc1	.	.	0	.	.	.
COc1ccc(Cc2nnc3n2N=C(c2cc4ccccc4o2)CS3)cc1OC	2	6	-3	2	1	54*
O=C(c1c[nH]c(C(=O)C(Cl)(Cl)Cl)c1)c1ccccc1F	3	-12	-1	6	60*	6
C[C@@H]1CN([C@H](C)CO)S(=O)(=O)c2ccc(Br)cc2O[C@H]1CN(C)Cc1cccnc1	.	.	8	.	.	.
COc1ccc(CN2C[C@@H](C)[C@@H](OC)CN(C)C(=O)c3cc(NC(C)=O)ccc3OC[C@@H]2C)cc1	.	.	3	.	.	.
Cc1c(Cl)cccc1-n1c(SCC(=O)NCc2cccs2)nnc1-c1ccncc1	1	-11	14	2	2	17
CCN1CCc2c(sc(NC(=O)c3cc4ccccc4cc3OC)c2C(N)=O)C1	60*	-9	-7	97	-1	-10
C[C@@H]1CCCCO[C@H](CN(C)C(=O)c2ccccc2)[C@@H](C)CN([C@@H](C)CO)C(=O)c2cc(NC(=O)C3CCCCC3)ccc2O1	.	.	1	.	.	.
Cc1cc(C(=O)c2ccc(Cl)cc2)c(NC(=O)CCl)s1	-2	16	.	96	33*	6
C[C@@H]1CN([C@@H](C)CO)C(=O)c2cc(NC(=O)Cc3ccccc3)ccc2O[C@@H](C)CCCCO[C@@H]1CN(C)S(=O)(=O)c1ccc(F)cc1	.	.	-4	.	.	.
C[C@H](CO)N1C[C@H](C)[C@@H](CN(C)Cc2ccccc2)OCCCC[C@H](C)Oc2ccc(NC(=O)Nc3ccc(F)cc3)cc2C1=O	.	.	-2	.	.	.
